Assay outcomes: PubChem BioAssay, National Center for Advancing Translational Sciences (NCATS)
Tau fibril FP – blocks human tau fibril formation measured by polarization; P10636; K18 P301L tau heparin fibrillization, Alexa594 FP, 6 h; Potency, µM (titrated, usually from 57.7 µM), for the others: top-dose activity, negative = inhibition, actives largely listed as inhibitors; 280,000 compounds, 0.39% hits; AID 1468; note: nearly all actives have a fitted effect of over 55% in size
Target sequence (P10636 561-689 P618L limits assumed): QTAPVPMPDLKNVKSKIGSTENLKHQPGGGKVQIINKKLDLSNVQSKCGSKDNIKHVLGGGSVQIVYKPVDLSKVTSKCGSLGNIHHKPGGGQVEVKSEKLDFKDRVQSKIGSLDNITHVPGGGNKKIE
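FP of Alexa 594-tau after heparin (20 uM) induction. Substrate: human K18 P301L, 15 uM unlabeled, 0.24 uM labeled. Buffer 100 mM sodium acetate pH 7. 6 hr, 37 C.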
Tau fibril ThT – blocks human tau fibril formation measured by thioflavin T. 270,000 compounds, 2.1% hits. AID 1460. recombinant tau K18 P301L, heparin-induced fibrillization, ThT fluorescence. P10636. Potency, µM (top dose mostly 57.4 µM), without a hit: top-dose activity, negative = inhibition, actives largely listed as inhibitors; note: nearly all actives have a fitted effect of over 55% in size
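Fibril formation assay: tau K18 P301L at 15 uM with trace Alexa 594 label, heparin inducer 20 uM, pH 7 sodium acetate buffer, 37 C for 6 hr; endpoint ThT signal.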
Tau fluor counter – counter-screen for tau fibril formation inhibitors; tau K18 P301L Alexa594 fluorescence, heparin fibrillization; Potency, µM (titrated, usually from 57.7 µM), without a hit: at the highest dose activity change, negative = decrease; 280,000 compounds, 0.93% hits; AID 1463; note: nearly all actives have a fitted effect of over 55% in size
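Human tau K18 P301L (15 uM unlabeled, 0.24 uM Alexa 594-labeled) in 100 mM sodium acetate pH 7 with 20 uM heparin, 6 hr at 37 C. ThT 30 uM added, 1 hr ambient; Alexa 594 FP and total fluorescence read at 555/632 nm.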
TR SRC2 fluor cs – Texas Red fluorescence interference in TRb-SRC2 counter-screen; TRb/SRC2 Texas Red total fluorescence interference; Potency, µM (series often up to 106 µM), for inactives: at the top dose fluorescence change, negative = quenching; 280,000 compounds, 0.29% hits; active = well fitted curve in either direction with a large enough effect; inconclusive = small, poorly fitted or top-dose-only effect
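Human TRβ ligand-binding domain (0.6 uM) and Texas Red SRC2 peptide (20 nM) in Tris buffer with 1 uM T3 and 5% DMSO were incubated with pinned compound for 5 hr at ambient temperature. Total fluorescence was computed as S + 2P (555/632 nm).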
TRb-SRC2 inh – inhibitors of human thyroid hormone receptor beta-SRC2 interaction; 280,000 compounds, 0.065% hits; TRbeta-SRC2 peptide binding, fluorescence polarization; receptor liganded with 1 µM T3; P10828; Potency, µM (doses to about 106 µM), inactives show at the highest dose activity change, negative = inhibition, most hits filed as inhibitors;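 note: plate controls were bound peptide for no effect and peptide without receptor for full effect; nearly all actives have a fitted effect of over 50% in size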
Target sequence (P10828 whole entry, looked up): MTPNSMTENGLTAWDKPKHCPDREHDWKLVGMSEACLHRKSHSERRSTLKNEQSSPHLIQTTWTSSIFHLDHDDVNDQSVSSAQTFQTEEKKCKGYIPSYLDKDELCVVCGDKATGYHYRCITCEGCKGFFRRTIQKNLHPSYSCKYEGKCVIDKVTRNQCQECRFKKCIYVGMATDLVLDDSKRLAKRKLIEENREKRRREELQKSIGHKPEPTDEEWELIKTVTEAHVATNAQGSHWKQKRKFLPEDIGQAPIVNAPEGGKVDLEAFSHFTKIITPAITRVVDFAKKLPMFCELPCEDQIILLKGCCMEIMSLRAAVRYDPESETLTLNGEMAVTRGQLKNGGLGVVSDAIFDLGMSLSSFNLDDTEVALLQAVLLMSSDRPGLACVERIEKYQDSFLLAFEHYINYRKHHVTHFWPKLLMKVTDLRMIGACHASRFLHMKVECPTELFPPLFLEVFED
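Quantitative HTS by FP: 0.6 uM TRb LBD, 20 nM labeled SRC2 20-mer, 1 uM T3, 5% DMSO; 5 hr ambient incubation; % activity per concentration and potencies from concentration series.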
* = called active by the depositor; ? = inconclusive; . = no result given; [ ] = remark or other dose. An excerpt weighted towards active compounds, which were near 3% of everything screened. Unless noted, calls come from the whole dose curve; as a rule, active = well fitted curve in the direction sought with a large enough effect; inconclusive = small, poorly fitted or top-dose-only effect, or another doubt; inactive = no such curve, though single readings can be large; an effect the other way counts as inactive or inconclusive. Unless noted, % is set by controls: 0 for no effect and ±100 for the full control effect; potency is the fitted concentration of half-maximal effect.

SMILES	Tau fibril FP	Tau fibril ThT	Tau fluor counter	TR SRC2 fluor cs	TRb-SRC2 inh
CCOC(=O)CCCNC(=O)N1CCc2nc(-c3ccccc3)c3c(c2C1)CO[C@@H](C)C3	0.3%[11.6 µM]	-1.1%[11.5 µM]	-3.1%[11.6 µM]	-4.0%[11.2 µM]	5.1%[11.2 µM]
COc1cc(/C=C(\C#N)c2nc3ccccc3[nH]2)cc(OC)c1O	?	7.08µM*	?	-17.8%	1.6%
CCC(=O)c1ccc(O)c(CC=C(C)C)c1	-0.4%	-3.1%	-4.8%	-0.8%	-22.1%
CC1=NN(Cc2ccccc2)C(=O)/C1=C\c1ccc(N(C)C)cc1	-1.4%	20µM*	-22.9%	-10.8%	1.4%
O=C(CCCN1C(=O)/C(=C\c2cccs2)SC1=S)Nc1cccc(C(=O)O)c1	10.8%	?	-19.6%	-4.6%	-0.1%
O=C(CCc1ccc(S(=O)(=O)NCCc2ccccc2)cc1)Nc1ccc2c(c1)OCO2	?	?	?	0.9%	8.1%
Fc1ccc(CNc2nc3ccc(Cl)cc3n3nnnc23)cc1	-2.9%	-6.4%	-5.3%	-2.2%	-3.9%
O=C(Nc1ccc(F)cc1)Nc1ccc(N2CCOCC2)c2nonc12	13.8%	2.82µM*	-22.7%	3.5%	-11.1%
CC1=C(C(=O)Nc2ccc(C)cc2)C(c2ccc(Cl)cc2)n2nnnc2N1 (stereo unspecified)	?	5.7%	-17.4%	-1.0%	-1.3%
O=C(NCCn1cc(SCc2ccccc2F)c2ccccc21)c1cccs1	-15.7%	?	?	-1.7%	15.8%
O=C(Nc1nc(=O)[nH]s1)c1ccccc1	-5.3%	-8.9%	-4.5%	-1.4%	-2.1%
N#CC1=C(SCC(=O)c2ccccc2)NC2=C(C(=O)CCC2)C1c1ccco1 (stereo unspecified)	31.6µM*	12.6µM*	-26.8%	2.6%	7.8%
O=C(Nc1ccc(Cl)cc1Cl)NC1CCN(S(=O)(=O)c2ccc(F)cc2)CC1	25.1µM*	.	?	0.0%	1.3%
COc1ccccc1C(=O)Nc1cc2c(cc1N1CCCCC1)n(C)c(=O)n2C	12.8%	?	-5.5%	-0.2%	-8.4%
CCOC(=O)c1ccoc1CSCc1ccc(C(=O)OC)o1	?	25.1µM*	-27.7%	-3.7%	-8.5%
CCCCC[C@H](O)/C=C/[C@H]1OC(O)C[C@H](O)[C@@H]1C/C=C\CCCC(=O)O (stereo partly specified)	-7.6%	-1.4%	-7.0%	-1.4%	5.6%
CC(=O)N(\C=C/C=C/C=C1\Sc2ccccc2C1=O)c1ccccc1	?	6.31µM*	?	1.1%	3.4%
CC/C(C)=N\Nc1nc(-c2cc3cc(OC)ccc3oc2=O)cs1	?	22.4µM*	17.8µM*[quencher]	-10.7%	-4.1%
COc1ccccc1N1CCN(c2ccc(=O)n(CC(=O)NCc3ccc(F)cc3)n2)CC1	9.0%	-3.8%	-2.2%	0.3%	6.6%
Cc1cccc(C2=NN(c3ccccc3)[C@H](CO)[C@H]2c2ccccc2)c1	?	?	17.8µM*[quencher]	-7.6%	0.5%
N#C/C(=C/c1ccc(N2CCOCC2)o1)c1ccc(Br)cc1	?	14.1µM*	?	8.4%	4.4%
CCC(CC)c1nn2c(=O)cc(COc3ccc(NC(=O)c4ccccc4Cl)cc3)nc2s1	-4.8%	?	-11.3%	-0.6%	3.2%
O=C(O)c1ccccc1C(=O)c1ccc(N2CCCC2)c([N+](=O)[O-])c1	2.9%	-11.8%	7.2%	-0.3%	-4.4%
COc1ccc(Nc2nc(N)c([N+](=O)[O-])c(NCc3ccccc3)n2)cc1	-3.9%	?	14.1µM*[quencher]	-0.1%	3.0%
O=C(/C=C/c1ccc(N2CCCCC2)c([N+](=O)[O-])c1)c1ccc(O)cc1	?	11.2µM*	15.8µM*[quencher]	-2.1%	-2.2%
SMILES	Tau fibril FP	Tau fibril ThT	Tau fluor counter	TR SRC2 fluor cs	TRb-SRC2 inh
O=C(Nc1ccc(Cl)cc1Cl)NC1CCCC1	7.7%	4.5%	1.7%	-3.3%	-12.4%
COC(=O)c1ccc(COc2ccc(/C=N/Nc3cccc(C(=O)O)c3)cc2)cc1	-3.3%	15.8µM*	?	-1.3%	3.6%
CSc1cccc(NC(=O)Cn2c3ncccc3c(=O)n2-c2ccc(C)cc2)c1	?	2.5%	?	-0.5%	-1.2%
COc1ccc2ccccc2c1C1CC(=O)N2CN(C)CSC2=C1C#N (stereo unspecified)	22.4µM*	22.4µM*	-26.4%	-0.5%	1.1%
CCOC(=O)c1c(Oc2ccc(C(=O)OC)cc2)nnc(-c2ccccc2)c1-c1ccccc1	-7.3%	-9.9%	-18.4%	-4.4%	-10.4%
O=C(Nc1cccc(Cl)c1)Nc1ccc2c(c1)OCO2	16.0%	?	14.1µM*[quencher]	1.5%	4.9%
CCc1cc[n+](-c2nc([O-])sc2C=O)cc1	?	?	-27.7%	1.2%	3.5%
CC1=NN(C(N)=S)C(=O)C1N=Nc1ccccc1C (stereo unspecified)	3.6%	10µM*	-14.6%	-1.4%	8.6%
Cc1cc(O)c(C(C[N+](=O)[O-])c2ccc(Cl)cc2Cl)c(=O)o1 (stereo unspecified)	?	28.2µM*	-21.6%	0.3%	7.4%
CC(C)CCCC(C)CCCC(C)CCCC(C)C(=O)O (stereo unspecified)	.	.	.	-24.9%	3.7%
C=CCSc1nnc2nc3c(nn12)c1cc(C)ccc1n3CC=C	3.1%	28.2µM*	-5.0%	-0.4%	3.0%
CCOC(=O)c1c(C)sc(-c2c(-c3ccc(OC)c(F)c3)[nH]c3[nH]c(=O)[nH]c(=O)c23)c1O	5.8%	-0.4%	3.55µM*[quencher]	-1.0%	6.8%
COc1c(C)cc(S(=O)(=O)Nc2cccc(-c3ccc(N4CCOCC4)nn3)c2)c(C)c1C	-0.9%	-7.1%	-28.8%	-2.3%	3.5%
CCCCCCCCCCCC(=O)OCC(O)CO (stereo unspecified)	.	.	.	1.4%	0.8%
Cc1ccc(C(=O)Nc2nc3ccccc3c(=O)s2)cc1	-4.6%	-17.4%	-0.5%	-2.7%	-3.8%
OC[C@@H]1[C@@H](c2ccc(F)cc2)C(c2ccccc2)=NN1c1ccccc1	13.5%[81.3 µM]	?	15.8µM*[quencher]	-0.4%	-1.0%
O=C1c2ccccc2C(=O)C1c1ccnc2ccccc12	-3.9%	1.78µM*	-7.3%	-4.0%	5.7%
Cc1nn(-c2ccccc2)c2c1C1(C(=O)N(C(C)C)c3ccccc31)C(C#N)=C(N)O2 (stereo unspecified)	?	25.1µM*	?	-3.6%	-2.6%
CCOC(=O)c1cccc(Nc2cc(-c3ccccc3)ncn2)c1	?	?	?	0.316µM*[quencher]	-17.8%
CCOC(=O)c1c(C)oc2c1C(=O)c1ccccc1C2=O	-4.4%	?	-17.4%	-4.1%	7.7%
Cc1ccc(NC(=O)c2cc(=O)c3ccccc3o2)cc1S(=O)(=O)N1CCCCC1	?	-15.8%	?	-1.4%	-6.1%
